According to the supplement of paper PMC12494721:
Where a name gives a salt, the structure may show the parent alone.

Assays:
Details in all cases: 20 µM; incubation time: 27 h, anaerobic, 37 °C;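 for the amine columns active = adjusted P below 0.05 in both replicates with a change the same way and a mean fold change under 0.8 or over 1.25; inactive = the rest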
[1] = system: Clostridium sporogenes DSM 1664; assay: growth (OD595) fold change vs plate DMSO controls (fold change (ratio)); higher = more growth
Procedure, shortened: (§1)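 Growth is the fold change relative to the median of plate DMSO controls. Readings came from anaerobic mGAM cultures in 96-well plates grown for 27 h at 37 °C and read at 595 nm. They were blank-subtracted, corrected for compound background with 20 µM compound solutions in water, and converted to OD with a calibration factor of 5. Values are means of 2 biological replicates, and fold changes above 1.5 were set to NA.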

[2] = system: Escherichia coli IAI1; assay: as above
Procedure, shortened: as §1

[3] = system: Klebsiella aerogenes DSM 30053; assay: as above
Procedure, shortened: as §1

[4] = system: Ruminococcus gnavus DSM 108212; assay: as above
Procedure, shortened: as §1

[5] = system: Klebsiella aerogenes DSM 30053; assay: fold change of Histamine concentration vs plate DMSO controls (fold change (ratio)); higher = more amine produced, active = hit call of the paper (significant change in both replicates, either direction)
Procedure, shortened: (§2)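 Amines were quantified by LC–triple-quadrupole MS in dynamic MRM mode against external calibration curves, with drift correction within each batch. The samples were whole anaerobic mGAM cultures of four gut bacterial strains, grown for 27 h at 37 °C in 80 µL wells and extracted with cold acetonitrile/methanol with 0.1% formic acid, then centrifuged. Values are reported as fold change over DMSO controls on the same plate. The mean of 2 biological replicates is given.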

[6] = system: Clostridium sporogenes DSM 1664; assay: fold change of Tryptamine concentration vs plate DMSO controls (fold change (ratio)); higher = more amine produced, active = hit call of the paper (significant change in both replicates, either direction)
Procedure, shortened: as §2

[7] = system: Ruminococcus gnavus DSM 108212; assay: as above
Procedure, shortened: as §2

[8] = system: Escherichia coli IAI1; assay: fold change of Putrescine concentration vs plate DMSO controls (fold change (ratio)); higher = more amine produced, active = hit call of the paper (significant change in both replicates, either direction)
Procedure, shortened: as §2

[9] = system: Klebsiella aerogenes DSM 30053; assay: as above
Procedure, shortened: as §2

[10] = system: Escherichia coli IAI1; assay: fold change of Cadaverine concentration vs plate DMSO controls (fold change (ratio)); higher = more amine produced, active = hit call of the paper (significant change in both replicates, either direction)
Procedure, shortened: as §2

[11] = system: Klebsiella aerogenes DSM 30053; assay: as above
Procedure, shortened: as §2

[12] = system: Ruminococcus gnavus DSM 108212; assay: fold change of 2-Phenylethylamine concentration vs plate DMSO controls (fold change (ratio)); higher = more amine produced, active = hit call of the paper (significant change in both replicates, either direction)
Procedure, shortened: as §2

Structure (SMILES) | growth [1] | growth [2] | growth [3] | growth [4] | fold change of Histamine concentration [5] | fold change of Tryptamine concentration [6] | fold change of Tryptamine concentration [7] | fold change of Putrescine concentration [8] | fold change of Putrescine concentration [9] | fold change of Cadaverine concentration [10] | fold change of Cadaverine concentration [11] | fold change of 2-Phenylethylamine concentration [12]
CCn1cc(C(=O)O)c(=O)c2cc3c(cc21)OCO3 [Oxolinic acid] | 0 | 0.0401 | 0.348 | 0.896 | 0.275 (active) | 0.0614 (active) | 1 (inactive) | 0.59 (active) | 1.08 (inactive) | 0.227 (active) | 0.976 (inactive) | 0.959 (inactive)
CCC(=O)O[C@H]1CC[C@H]2[C@@H]3CCC4=CC(=O)CC[C@]4(C)[C@H]3CC[C@]12C [Testosterone propionate] | 1.02 | 1.01 | 1.03 | – | 1.02 (inactive) | 0.993 (inactive) | 1.08 (inactive) | 0.938 (inactive) | 1.02 (inactive) | 0.985 (inactive) | 1.07 (inactive) | 1.23 (inactive)
CCCN(CCC)N=O [NDPA (N-nitrosodipropylamine)] | 0.977 | 0.974 | 0.99 | 0.958 | 1.01 (inactive) | 1.03 (inactive) | 1.06 (inactive) | 0.969 (inactive) | 0.982 (inactive) | 0.874 (inactive) | 1.01 (inactive) | 1.07 (inactive)
CC(N)C(O)c1ccccc1 (stereo unspecified) [Phenylpropanolamine hydrochloride] | 0.914 | 1.04 | 0.98 | 1.21 | 1.1 (inactive) | 1.22 (inactive) | 1.07 (inactive) | 1.06 (inactive) | 1.03 (inactive) | 1.05 (inactive) | 0.982 (inactive) | 1.08 (inactive)
COc1ccc(C(CN(C)C)C2(O)CCCCC2)cc1 (stereo unspecified) [Venlafaxine] | 0.902 | 0.974 | 0.983 | 1.1 | 1.04 (inactive) | 0.942 (inactive) | 1.01 (inactive) | 1.04 (inactive) | 1 (inactive) | 0.819 (inactive) | 0.974 (inactive) | 1.06 (inactive)
O=C1CC[C@@]2(O)[C@H]3Cc4ccc(O)c5c4[C@@]2(CCN3CC2CC2)[C@H]1O5 [Naltrexone hydrochloride dihydrate] | – | 0.661 | 0.69 | 0.579 | 1.03 (inactive) | – | 0.934 (inactive) | 1.02 (inactive) | 1.01 (inactive) | 0.995 (inactive) | 0.992 (inactive) | 0.896 (inactive)
CC(C)(N)Cc1ccccc1 [Phentermine hydrochloride] | 0.937 | 0.981 | 1.24 | 0.221 | 0.896 (inactive) | 1.03 (inactive) | 0.176 (active) | 0.983 (inactive) | 1.01 (inactive) | 1.05 (inactive) | 1.05 (inactive) | 0.213 (active)
C[N+]1(C)CCCCC1 | 1 | 1.08 | 1.02 | 1.04 | 1.01 (inactive) | 0.957 (inactive) | 1.03 (inactive) | 1 (inactive) | 1.01 (inactive) | 0.995 (inactive) | 1.02 (inactive) | 1.05 (inactive)
CC(=O)OCC(=O)[C@H]1CC[C@H]2[C@@H]3CC[C@H]4C[C@H](O)CC[C@]4(C)[C@H]3C(=O)C[C@]12C [Alfadolone acetate] | 0.985 | 1.26 | 0.997 | 1.11 | 1.03 (inactive) | 1.04 (inactive) | 1.02 (inactive) | 1.22 (inactive) | 0.981 (inactive) | 1.03 (inactive) | 0.977 (inactive) | 1.01 (inactive)
COP(N)(=O)SC (stereo unspecified) | 1.17 | 1.07 | 1.12 | 1.01 | 0.935 (inactive) | 0.998 (inactive) | 1.05 (inactive) | 1.05 (inactive) | 1.01 (inactive) | 0.966 (inactive) | 1.02 (inactive) | 1.06 (inactive)
CN1[C@@H]2CC[C@H]1C[C@@H](OC(=O)[C@H](CO)c1ccccc1)C2 [(L) Hyoscyamine] | – | 1.03 | 1.06 | 1.08 | 0.941 (inactive) | – | 1.13 (inactive) | 0.992 (inactive) | 0.94 (inactive) | 0.923 (inactive) | 1.02 (inactive) | 1.11 (inactive)
O=S(=O)(c1ccc(O)cc1)c1ccc(O)cc1 [Bisphenol S] | 1.08 | 1.02 | 0.994 | 1.04 | 0.949 (inactive) | 1.04 (inactive) | 0.941 (inactive) | 0.883 (inactive) | 0.939 (inactive) | 0.961 (inactive) | 0.998 (inactive) | 0.946 (inactive)
CC1(C)CON(Cc2ccccc2Cl)C1=O | 0.972 | 0.994 | 0.994 | 0.976 | 1.02 (inactive) | 1.02 (inactive) | 1.01 (inactive) | 1.01 (inactive) | 1 (inactive) | 1.02 (inactive) | 0.986 (inactive) | 0.993 (inactive)
